This passage reports Potency results from PubChem BioAssay AID624296 (National Center for Advancing Translational Sciences (NCATS), 2012).

About 9,900 (2.8%) of roughly 350,000 compounds were called active. A call without a number means that no potency is given here. Another 15% or so got no clear call; they are omitted. The call rests on the fitted dose curve; in most records, active means well fitted activation curve with a large enough effect; inconclusive means small, poorly fitted or top-dose-only effect; inactive means no such curve, though single readings can be large or run the other way. For the sample, actives were picked, then their nearest neighbours and some compounds at random.
Potency means the concentration at half of the fitted maximal effect.

The experiment is described as follows: A quantitative high throughput screen for small molecules that induce DNA re-replication in MCF 10a normal breast cells. Further: nearly all actives have a fitted effect of over 50% in size. As to conditions: MCF 10A DNA re-replication, Hoechst nuclear intensity, 48 h; series mostly up to 46.1 µM.
Regarding `Cc1ccc(NC(=O)C2CC(=O)N(c3ccc4c(c3)OCCO4)C2)cc1S(=O)(=O)N1CCCCCC1` (centres undefined), the Potency result is “inactive”.

Take `CCN(CC)c1ccc(/C=N/Nc2nc(C)cc(=O)[nH]2)cc1`: the Potency entry was “inactive”.

For `COc1cc(/C=N/NC(=O)Nc2ccccc2)ccc1OCCOc1ccccc1C`, the Potency was 1.16 µM (active).

With `COc1ccc(C2NCCCC2c2ccccc2)cc1` (centres undefined), the Potency result is “inactive”.

On to `CC(C#N)(NC(=O)CN1CCN(S(=O)(=O)c2cc(C(F)(F)F)ccc2Cl)CC1)C1CC1` (centres undefined), for which the Potency result was “inactive”.

For `Cc1nnnn1/C(=C\c1ccccc1)C(=O)OCC(=O)N1CC2(C)CC1CC(C)(C)C2` (centres undefined), the Potency was 16.4 µM (active).

Regarding `CCCCN(C(=O)c1nn(C)c(=O)c2ccccc12)c1c(N)n(CCC)c(=O)[nH]c1=O`, the Potency result was “inactive”.

As for `OCc1ccc(OCCCOc2cccc3cccnc23)cc1`, the Potency result is “inactive”.

In the case of `CCOC(=O)CC(=O)CSc1nc(-c2ccccc2)cc(-c2ccc(Cl)cc2)c1C#N`, the Potency is 11.6 µM (active).

For the compound `CNS(=O)(=O)c1cccc(C(=O)OCCCC(=O)c2ccccc2)c1`, the Potency entry was “inactive”.

Take `COc1ccc(CCNC(=O)COC(=O)c2ncc(Cl)c(Cl)c2Cl)cc1OC`: the Potency entry was “inactive”.

With `Cc1noc(C)c1NC(=O)Nc1ccc2c(c1)C(=O)N([C@H](C)CO)C[C@H](C)[C@@H](CN(C)C(=O)Nc1ccc(C(F)(F)F)cc1)O2`, the Potency entry is “inactive”.

For the compound `COc1ccc(C)cc1S(=O)(=O)N1CCN(S(=O)(=O)c2cc(C(=O)O)ccc2C)CC1`, the Potency result is “inactive”.

As for `CN1C(=O)c2ccc(NC(=O)C3CCCCC3)cc2C1=O`, the Potency is 10.3 µM (active).

Regarding `COC(=O)[C@]1(CC(C)C)N[C@H](c2ccc(SC3CCCCC3)cc2)[C@@H]2C(=O)N(C)C(=O)[C@@H]21`, the Potency entry was “inactive”.

On to `CC(=O)Nc1ccc(S(=O)(=O)NC(C)C(=O)OCCOc2ccc(F)cc2)cc1` (centres undefined), for which the Potency entry is “inactive”.

Turning to `CC(C(=O)NC1CCCC1)N1CCN(S(=O)(=O)c2ccccc2Cl)CC1` (centres undefined), the Potency result is “inactive”.

For `CCC(=O)N1CCc2cc(Br)c(S(=O)(=O)NCCN3CCCCC3CC)cc21` (centres undefined), the Potency result was “inactive”.

Consider `N/C(=N\OC(=O)c1ccc2c(c1)OCO2)c1ccc(Br)cc1`, for which the Potency result is “inactive”.

Turning to `O=C(CNC(=O)c1ccco1)NNC(=O)c1ccc(Br)cc1`, the Potency entry is “inactive”.

With `CCOc1ccccc1N(CC(=O)Nc1ccccc1C(=O)OC)S(C)(=O)=O`, the Potency result is “inactive”.

Take `O=C(Nc1nnc(SCc2c(Cl)cccc2Cl)s1)c1cccc([N+](=O)[O-])c1`: the Potency result was “inactive”.

With `N#CCC(=O)N/N=C/c1ccc(SCC(=O)Nc2ccccc2)o1`, the Potency result was “inactive”.

For the compound `CN(CCc1ccccc1)C(=O)c1cccc(NC(=O)Cc2cccc(NC(=O)C3CCCN(C(=O)CCc4ccccc4)C3)c2)c1` (centres undefined), the Potency result was “inactive”.

`COC(=O)c1ccc(C(=O)NC2CC(C)(C)Cc3c2cnn3-c2ccc(F)cc2)nc1` (centres undefined): the Potency was 20.6 µM (active).

For `COC1=NC2=NCCN2C(OC)=N1`, the Potency result was “inactive”.

Regarding `NNc1nc2c(Cl)cccc2s1`, the Potency was 16.4 µM (active).

`COc1ccc(C2(C#N)CCC(C(=O)O)CC2)cc1OC1CCCC1` (centres undefined): the Potency result was “inactive”.

As for `COc1ccc(CNc2c(CO)cnc3c2cnn3C)cc1`, the Potency was 14.6 µM (active).

Turning to `O=C(N/N=C/c1ccccn1)c1cccnc1`, the Potency result is “inactive”.

For the compound `CCC1([N+](=O)[O-])COC(c2ccc(C)cc2)OC1` (centres undefined), the Potency entry was “inactive”.

As to `Cc1ccc(CNC(=O)COc2ccc3c(c2)CCC3)cc1`, the Potency result is “inactive”.

`CC(C)(C)OC(=O)c1c(N)n(CCCN2CCCC2=O)c2nc3ccccc3nc12`: the Potency result was “inactive”.

For the compound `CC(=O)Nc1ccc(NC(=O)C(C)OC(=O)c2ccccc2C(=O)c2ccc(Cl)c([N+](=O)[O-])c2)cc1` (centres undefined), the Potency is 16.4 µM (active).

Consider `CC1CN(Cc2ccco2)C(=S)N(c2ccccc2)C1=O` (centres undefined), for which the Potency result was “inactive”.

With `COc1ccccc1C(=O)N1CC2(C)CC1CC(C)(C)C2` (centres undefined), the Potency entry is “inactive”.

Consider `CCN1CCN(c2cc3nc(C)n(Cc4ccccc4)c(=O)c3cc2NC(=O)c2ccccc2F)CC1`, for which the Potency was 18.4 µM (active).

In the case of `CC[C@]12c3[nH]c4cc(CCC(=O)N(C)C)ccc4c3CCN1C(=O)[C@@H](CC(=O)NCC13CC4CC(CC(C4)C1)C3)C[C@@H]2C(=O)N1CCN(C(=O)C2CC2)CC1`, the Potency entry is “inactive”.

Consider `Cc1cc2nc(C(F)(F)F)cc(-c3cccs3)n2n1`, for which the Potency is 0.92 µM (active).

`COc1ccccc1-c1nc(C#N)c(N2CCC(C(N)=O)CC2)o1`: the Potency entry is “inactive”.

Turning to `Cc1cc(C)n(-c2ccc(Cl)c(C(=O)O)n2)n1`, the Potency result was “inactive”.

For the compound `Cc1ccc2cc(/C=N/Nc3ccc(C(=O)O)cc3)c(Cl)nc2c1`, the Potency is 6.51 µM (active).

In the case of `COc1cc(OC)cc(-c2c(C#Cc3ccsc3)c3cc(-c4ccc(OC)cc4F)ccc3n2C)c1`, the Potency was 0.326 µM (active).

As to `CCC(=O)Nc1ccc(S(=O)(=O)NCC2CCCO2)cc1` (centres undefined), the Potency result was “inactive”.

In the case of `COc1ccc(-c2csc(NC3OC(=O)c4ccccc43)n2)cc1` (centres undefined), the Potency was 11.6 µM (active).

In the case of `Cc1nc(SCc2ccc(F)cc2)c([N+](=O)[O-])[nH]1`, the Potency result was “inactive”.

In the case of `COc1cc(/C=N/Nc2ccc(C)cc2)cc(Br)c1O`, the Potency is 25.9 µM (active).

In the case of `OC1CCCN(c2ncnc3c2nnn3Cc2c(F)cccc2Cl)C1` (centres undefined), the Potency was 16.4 µM (active).

For the compound `Cc1nn(-c2ccccc2)c(C)c1/C=C/C(=O)OC(C)C(N)=O` (centres undefined), the Potency result is “inactive”.

Consider `Cc1c(/C=N/N2C(=O)C3C4C=CC(C4)C3C2=O)c2ccccc2n1C` (centres undefined), for which the Potency entry is “inactive”.

`Cc1ccc(S(=O)(=O)N2CCN(c3ncnc4ccccc34)CC2)cc1`: the Potency result is “inactive”.

As for `COc1cc(/C=C(\C#N)c2nc3ccccc3[nH]2)ccc1O`, the Potency result is “inactive”.

As for `COc1cc(/C=C/C(=O)OCC(=O)c2ccccc2)cc(OC)c1OC`, the Potency entry is “inactive”.

Take `CC(OC(=O)c1c(F)cccc1F)C(=O)NCCC1=CCCCC1` (centres undefined): the Potency entry is “inactive”.

As to `CC(C)(C)OC(=O)Nc1ccc([C@@H](NC(=O)OC(C)(C)C)C(=O)OC(C)(C)C)cc1`, the Potency entry is “inactive”.

Take `COC(=O)c1ccc(C)c(NC(=O)Cn2c(C)csc2=O)c1`: the Potency result is “inactive”.

Regarding `Cc1c(C(=O)N2CCCc3ccccc32)sc2nc(-c3ccccc3)cn12`, the Potency entry was “inactive”.

In the case of `Cc1ccc(NC(=O)CCCNC(=O)c2ccc(Cl)cc2)cc1S(=O)(=O)N1CCCCC1`, the Potency result was “inactive”.

For the compound `O=C1COc2ccc(C(=O)COC(=O)CCOc3ccccc3)cc2N1`, the Potency result is “inactive”.

For `O=S(=O)(Nc1cc(Cl)ccc1N1CCOCC1)c1ccccc1Cl`, the Potency entry was “inactive”.

For `O=C(N/N=C\c1cccnc1)c1cc(-c2ccccc2)nc2c(Cl)cccc12`, the Potency is 7.31 µM (active).

As for `O=C(N[C@@H](Cc1ccccc1)C(=O)OCc1ccccc1)c1nc[nH]c1C(=O)N[C@@H](Cc1ccccc1)C(=O)OCc1ccccc1`, the Potency entry was “inactive”.

As to `O=C(Cc1ccc(NC(=O)C2CCCN(C(=O)CCc3ccccc3)C2)cc1)Nc1ccc(C(=O)N2CCOCC2)cc1` (centres undefined), the Potency entry is “inactive”.

Regarding `CCN(CC)c1ccc(/C=N/NC(=O)CNC(=O)c2cccnc2)cc1`, the Potency result was “inactive”.

In the case of `CN(C)c1ccc(CSc2ccccc2)cc1`, the Potency result was “inactive”.

On to `COc1ccc(CNC(=O)COC(=O)C2=Cc3ccccc3OC2)cc1`, for which the Potency is 18.4 µM (active).

Consider `COc1ccc(CCNC(=O)c2ccc(NC(=O)CC3SC(N4CCCCC4)=NC3=O)cc2)cc1OC` (centres undefined), for which the Potency result is “inactive”.

As for `Cc1ccc(CNC(=O)COc2ccc(S(=O)(=O)NC(C)C)cc2)cc1`, the Potency result was “inactive”.

Regarding `COCc1nnc(NC(=O)c2ccc3c(c2)OCO3)s1`, the Potency result was “inactive”.

On to `Cc1nc2sc(C(=O)c3ccccc3)c(N)c2c2c1CCCC2`, for which the Potency was 14.6 µM (active).

As for `COc1ccccc1C(=O)Nn1c(-c2cccs2)nc2ccccc2c1=O`, the Potency entry was “inactive”.

For the compound `O=C1NC(c2ccncc2)Nc2sc3c(c21)CCCC3` (centres undefined), the Potency result was “inactive”.

For the compound `CN(C)S(=O)(=O)c1cccc(-c2nn(-c3ccccc3)cc2/C=C2\SC(=S)N(CC(=O)O)C2=O)c1`, the Potency result is “inactive”.

Turning to `O=C(N/N=C/c1ccc(O)c2ccccc12)c1cccnc1`, the Potency entry was “inactive”.

Regarding `CC(CN1CCOCC1)OC(=O)c1ccc(Cl)cc1Cl` (centres undefined), the Potency entry is “inactive”.

For the compound `C/C(=N\NC(=O)c1ccccc1F)c1ccccn1`, the Potency is 23.1 µM (active).

As for `COCCNC(=O)COc1ccc(N(C)S(=O)(=O)c2ccc3ccccc3c2)cc1`, the Potency result is “inactive”.

Take `C[C@]12CCC(=O)C=C1C=CC1C2CC[C@@]2(C)C1CC[C@@]21CCC(=O)O1` (some centres undefined): the Potency entry is “inactive”.

Take `COc1ccc(S(=O)(=O)N2CCOCC2)cc1NC(=O)CSc1nnc(NC2CC2)s1`: the Potency entry was “inactive”.

On to `O=C(Nc1ccc(CN2CCOCC2)cc1)c1cc(Cl)ccc1Cl`, for which the Potency entry is “inactive”.

With `COc1ccc(-c2n[nH]c(C)c2-c2ccccc2OC)c(O)c1`, the Potency entry is “inactive”.

As to `CCOC(=O)C(C)n1cnc2c(nnn2-c2cccc(OC)c2)c1=O` (centres undefined), the Potency result is “inactive”.

With `Cc1ccc(-n2c(O)c(C=Nc3ccc(S(=O)(=O)Nc4ncccn4)cc3)c3ccccc3c2=O)cc1C`, the Potency result is “inactive”.

`Cc1c(C(=O)Nc2cccc(S(=O)(=O)N3CCOCC3)c2)oc2ccccc12`: the Potency entry is “inactive”.

For the compound `COc1ccc2sc(-c3ccc(N(C)C)cc3)c(-c3ccc4cc[nH]c4c3)c2c1`, the Potency is 16.4 µM (active).

Turning to `O=S(=O)(O)c1cc2onnc2c2ccccc12`, the Potency result was “inactive”.

Turning to `COc1ccc(OC)c2c(N)c(C#N)c(C(F)(F)C(F)(F)F)nc12`, the Potency result was “inactive”.

For the compound `CC[C@@H](C)[C@@H]1CN([C@@H](C)CN2CCC[C@H]2CN2C(N)=NC[C@H]2C(C)C)C(=N)N1CCc1ccc(Cl)c(Cl)c1`, the Potency result is “inactive”.

For `CCCC(NCC(=O)Nc1ccccc1C(=O)NC1CC1)c1ccccc1` (centres undefined), the Potency entry was “inactive”.

With `Cc1c(/C=N\NC(=O)c2cc3ccccc3o2)c2ccccc2n1C`, the Potency is 6.51 µM (active).

Turning to `C=CCn1c(=O)n(C)c2c(=O)n(C)c(=O)n(C)c21`, the Potency entry is “inactive”.

In the case of `COc1cc(/C=N\Nc2nc(-c3cccs3)c(NC(C)=O)s2)ccc1O`, the Potency entry was “inactive”.

As to `Cc1ccccc1-n1c(C)cc(/C=N/NC(=O)c2ccc(CN3CCOCC3)cc2)c1C`, the Potency result was “inactive”.

For `COc1cccc(C(=O)c2cc3ccc(O)cc3oc2=O)c1`, the Potency result is “inactive”.

`O=C(O)/C=C/C(=O)Nc1ccc(F)cc1F`: the Potency entry was “inactive”.

`COc1ccc(S(=O)(=O)Nc2cccc3c2O[C@H](CN(C)S(=O)(=O)c2ccc(OC)cc2)[C@@H](C)CN([C@H](C)CO)C3=O)cc1`: the Potency result was “inactive”.

In the case of `COc1ccc(CC(=O)NC(C)c2ccc(Cl)c(Cl)c2)cc1S(=O)(=O)N1CCOCC1` (centres undefined), the Potency result was “inactive”.

Regarding `CCCCN1CC(COc2ccccc2)Oc2cccc(F)c2S1(=O)=O` (centres undefined), the Potency entry was “inactive”.

Regarding `COc1ccc(S(=O)(=O)N(C)C[C@H]2Oc3c(NC(=O)Nc4ccc5c(c4)OCO5)cccc3C(=O)N([C@H](C)CO)C[C@@H]2C)cc1`, the Potency entry was “inactive”.

For the compound `O=C(CSc1ncn[nH]1)Nc1ccc(Br)cc1Br`, the Potency result is “inactive”.

`CCOC(=O)c1c(CN(C)C)n(-c2ccccc2)c2cc(Br)c(O)cc12`: the Potency result was “inactive”.

As for `O=S(=O)(c1ccccc1)N(CC(O)CN1CCCCC1)c1ccccc1` (centres undefined), the Potency entry is “inactive”.

Turning to `COc1cccc(CC2(CO)CCCN(Cc3ccc(OC(F)F)cc3)C2)c1` (centres undefined), the Potency result is “inactive”.

On to `c1ccc2c(c1)OC1OC2Oc2ccccc21`, for which the Potency result is “inactive”.
